Where “and” joins values, the source holds several entries; their conditions need not be identical. Equal entries are not always repeated. Calls of active or inactive are those of the source. The calls were made as follows: active = hit-call score of the fitted dose curve at least 0.9, where 1 is the maximum; inactive = score below 0.9.

Read-out in this assay: Plasminogen activator inhibitor-1 (PAI1), SERPINE1 (gene 5054)
The assay is described as follows: BSK_hDFCGF_PAI1: BioMAP Diversity Plus: hDFCGF Assay for Plasminogen activator inhibitor-1 (PAI1) Biomarker Activity (AID 2283066). To be noted: primary human foreskin fibroblasts; actives raise or lower the signal. The procedure:
BSK_hDFCGF is a cell-based, multiplexed-readout assay that uses foreskin fibroblast, a human skin primary cell, with measurements taken at 24 hours after chemical dosing in a 96-well plate.BSK_hDFCGF_PAI1 is an assay component measured in the BSK_hDFCGF assay. It measures PAI-1 antibody related to regulation of gene expression using ELISA technology.Data from the assay component BSK_hDFCGF_PAI1 was analyzed into 1 assay endpoint. This assay endpoint, BSK_hDFCGF_PAI1, was analyzed with bidirectional fitting relative to DMSO as the negative control and baseline of activity. Using a type of binding reporter, gain or loss-of-signal activity can be used to understand changes in the signaling as they relate to the gene SERPINE1. Furthermore, this assay endpoint can be referred to as a primary readout, because this assay has produced multiple assay endpoints where this one serves a signaling function. To generalize the intended target to other relatable targets, this assay endpoint is annotated to the cytokine intended target family, where the subfamily is plasmogen activator inhibitor.
The levels of cell surface (or secreted, indicated by the prefix "s") biomarker endpoints were measured by ELISA. Overt cytotoxicity to cells in confluent adherent cultures (all systems other than the BT system) was assessed by measuring total protein levels using sulforhodamine B (SRB) staining in parallel cultures at the time of biomarker measurements, indicated as SRB endpoints. For proliferation assays for adherent cell types, individual cell types are cultured at sub-confluence and relative cell numbers quantified by SRB staining at time points optimized for each system (48 h: 3C and CASM3C systems; 72 h: BT and HDF3CGF systems; 96 h: SAg system). SRB was performed by staining cells with 0.1% SRB after fixation with 10% TCA and reading wells at 560 nm.Viability and proliferation of PBMC (T cells) was quantified by Alamar Blue reduction for the SAg and BT systems. For PBMC viability (referred to as PBMC Cytotoxicity within the assay endpoint names), cells were plated (75,000/well in a 96-well plate) and then chemical samples added for 1 h before addition of activators, SEB and TSST-1 (20 ng/mL final concentration each). Cells were incubated for 90 h. Then, Alamar Blue (20 uL/well) (Invitrogen, Cat DAL1100) was added for 6 h, and the plates were read with a fluorescence microplate reader at 546/580 nm (excitation/emission). For PBMC proliferation, cells were plated and activated as above but incubated for only 16 h prior to addition of Alamar Blue. Plates were read after 6 h.
Consider `CC(C)COP(=O)(OCC(C)C)OCC(C)C`, for which the result was inactive.
On the same count and under the same terms, then `O=[N+]([O-])O`, with “inactive”.
The term AC50 denotes the concentration at which the activity in the assay is half-maximal. Take `CC(C)(C)C(=O)CCl`: the AC50 was 0.405 µM (active).
As for `CCCC[N+](CCCC)(CCCC)CCCC`, the outcome was inactive.
The same measure, in the same setting: then `O=C(O)CCCc1ccc(N(CCCl)CCCl)cc1`, with “inactive”.
Take `CC(C)(c1cc(Cl)c(O)c(Cl)c1)c1cc(Cl)c(O)c(Cl)c1`: the AC50 is 6.66 µM (active).
Still for that read-out and setting: as for `O=C1C(Cl)=C(Cl)C(=O)C(Cl)=C1Cl`, the figure is 27.1 µM (active); as for `COC(C)(C)CCC[C@H](C)C/C=C/C(C)=C/C(=O)OC(C)C`, 28.4 µM (active).
Consider `O=P1(NCCCl)OCCCN1CCCl` (stereo not drawn), for which the result was inactive.
On to `O=[N+]([O-])C=Cc1ccccc1`, for which the AC50 was 4.03 µM (active).
For `CCCOC(=O)c1ccccc1C(=O)OCCC`, the result was inactive.
The same measure, in the same setting: then `N#CCCCCC#N`, with “inactive”; and `COCC(=O)N(c1c(C)cccc1C)N1CCOC1=O`, with “inactive”; and `O=S(=O)(c1ccccc1)c1ccccc1`, with “inactive”.
With `Clc1ccc(-c2ccccc2)cc1`, the result was inactive.
For `CC(C)CCCCCCCOP(=O)(Oc1ccccc1)Oc1ccccc1`, the AC50 was 8.46 µM (active).
Still for that read-out and setting: then `Oc1ccc(C2(c3ccc(O)cc3)c3ccccc3-c3ccccc32)cc1`, with 728 nM (active) and 803 nM (active).
For `CC(=O)/C=C/c1ccccc1`, the result was inactive.
In the case of `CCC(C)c1cc([N+](=O)[O-])cc([N+](=O)[O-])c1OC(=O)C=C(C)C` (stereo not drawn), the AC50 is 3.95 µM (active).
For `Oc1cc(Cl)ccc1Cl`, the result was inactive.
On to `C=CC(=O)OCC(CC)CCCC` (stereo not drawn), for which the AC50 is 20 µM (active).
In the case of `[Cd+2].[Cl-].[Cl-]`, the AC50 is 601 nM (active) and 305 nM (active).
On to `CC(C)(C)C(O)C(Oc1ccc(-c2ccccc2)cc1)n1cncn1` (stereo not drawn), for which the outcome was inactive.
For `CNC(=O)Oc1cc(C)c(SC)c(C)c1`, the result was inactive.
On the same count and under the same terms, then `Nc1ccc(-c2ccc(N)c(N)c2)cc1N`, with “inactive”; and `C=CCN(CC=C)C(=O)C(Cl)Cl`, with “inactive”.
`c1ccc(Nc2ccc3ccccc3c2)cc1`: the half-maximal activity concentration (AC50) was 29.3 µM (active).
As for `CCCCCCCCCCCC#N`, the half-maximal activity concentration (AC50) is 31.8 µM (active).
Turning to `Cc1ccc(OP(=O)(Oc2ccc(C)cc2)Oc2ccc(C)cc2)cc1` (tested in a mixture with another compound), the outcome was inactive.
For `O=[N+]([O-])c1ccc(Cl)cc1`, the result was inactive.
With `COc1ccc(CO)cc1`, the result was inactive.
As for `O=C1C=CC(=O)C=C1`, the concentration at half-maximal activity (AC50) was 20 µM (active) and 19.2 µM (active).
For `O=c1c2ccccc2c(=O)c2c1cc(Cl)c1[nH]c3c([nH]c12)c(Cl)cc1c(=O)c2ccccc2c(=O)c13`, the outcome was inactive.
As to `CCc1cc(C)cc(CC)c1-c1c(OC(=O)C(C)(C)C)n2n(c1=O)CCOCC2`, the half-maximal activity concentration (AC50) was 3.97 µM (active).
Regarding `CC(C)CCCCCCCOC(=O)c1ccccc1C(=O)OCCCCCCCC(C)C`, the outcome was inactive.
For `O=c1[nH]c(Cl)c(Cl)cc1Cl`, the outcome was inactive.
Regarding `O=C(CCl)c1ccccc1`, the AC50 is 6.44 µM (active).
Turning to `CC1(C)[C@H](C(=O)O[C@H](C#N)c2cccc(Oc3ccccc3)c2)[C@@H]1C=C(Br)Br`, the result was inactive.

The values are drawn from PubChem BioAssay (EPA / NIEHS).
